Source: PubChem BioAssay
Calls of active or inactive are those of the source. No rule for the calls is given here.

Assay: inhibition of Brca1/Bard1 split-luciferase complementation, confirmation, counter-screen for Mdm2/MdmX interaction inhibitor project, luminescence, single concentration (AID 504668)
Details: Brca1/Bard1 bimolecular luciferase complementation counterscreen, at 8 µM, active compounds read high

OC(c1cc(C(F)(F)F)nc2c(C(F)(F)F)cccc12)C1CCCCN1 (stereo not given)
inhibition: 35.8% (active)

CCOc1cc(/C=N/N=C(\N)c2nonc2N)cc(Br)c1OCc1cccc2ccccc12
inhibition: 33.4% (active)

COc1ccc2nc(NC(=O)/C=C/c3ccc4c(c3)OCO4)sc2c1
inhibition: 35.2% (active)

COc1cc(NC(=S)NC(=O)c2ccc(C(C)(C)C)cc2)ccc1NC(=O)c1cccs1
inhibition: 27.7% (active)

CCN(CC)S(=O)(=O)c1ccc2c(c1)C(=NO)c1cc(S(=O)(=O)N(CC)CC)ccc1-2
inhibition: 23.7% (active)

Cn1cccc1-c1cc(C(=O)N/N=C/c2cc(Br)ccc2O)[nH]n1
inhibition: 25.9% (active)

O=C(Oc1ccnc2cc(Cl)ccc12)N1CCCCCC1
inhibition: 30% (active)

FC(F)(F)c1cnc(NNC(=S)Nc2ccc(Cl)cc2)c(Cl)c1
inhibition: 23.3% (active)

Cc1nc(-n2[nH]c3c(c2=O)CCCC3)[nH]c(=O)c1Cc1ccccc1
inhibition: 30.8% (active)

Cn1nccc1C(=O)N/N=C/c1c(O)ccc2ccccc12
inhibition: 31.1% (active)

Cc1ccc(-n2c(C)cc(/C=c3/sc4nc5ccccc5n4c3=O)c2C)cc1
inhibition: 27.7% (active)

O=C(CSCC(=O)Nc1ccccc1)N/N=C/c1c(O)ccc2ccccc12
inhibition: 28.3% (active)

Cn1c(/C=C/c2ccc(Br)cc2)c([N+](=O)[O-])c(=O)n(C)c1=O
inhibition: 23.9% (active)

CCOc1ccc(-c2nnc(SCC(=O)Nc3ccc4c(c3)c3ccccc3n4CC)n2N)cc1
inhibition: 23.1% (active)

COc1ccccc1C(NC(C)=O)c1cc(Cl)c2cccnc2c1O (stereo not given)
inhibition: 31.2% (active)
